Measurements reported in the OligoGym collection.

Target: CREB5
Experiment: pooled miR-30 sensor sort-seq; sequence = guide strand
Conditions: shRNA
Further: reference of the scale not given here.

| Sequence | sensor-assay potency score (higher = more potent) |
| --- | --- |
| TTTAAAAACAAGTAGATCCTAC | 0.376 |
| TATGTGTTAACAACAACTGTTT | -0.672 |
| TTGAACTGAGCTATTTTTCTGG | 0.269 |
| TTGAACAATGTAATCTGTGTAG | -0.458 |

Target: CREG1
Experiment: as above
Conditions: shRNA

| Sequence | sensor-assay potency score (higher = more potent) |
| --- | --- |
| TTCACCTTGGTCACAGTTCCTG | -0.406 |
| ATATTGGTTATATTCAACTTAG | -1.21 |
| TCACCTTGGTCACAGTTCCTGA | -0.428 |
| TGGTCCACCAAAGTAGTCCAGG | -1.37 |
| TAGAAATAGGGCACGCCGCTGC | -0.314 |
| TTTGCAATATCCATTTCTGTTT | -1.42 |
| TTCTTGCAGAAGTTGGTCTGTG | -0.659 |
| TTTCTTGCAGAAGTTGGTCTGT | 0.391 |
| TTGTGGATCAAATCCATGTTTC | -1.13 |
| TTTGTGGATCAAATCCATGTTT | -0.755 |
| TCCAATAACAGGTCAACTCTAT | -0.715 |

Target: CRIPAK
Experiment: as above
Conditions: shRNA

| Sequence | sensor-assay potency score (higher = more potent) |
| --- | --- |
| TAACAGCGTCTGACTCGGCCGG | -0.738 |
| TAGAATGTACGGTAACAGCGTC | -0.204 |
| TACAGAACCACCATGCCAGGGC | 0.653 |
| TCCACATGGGCACATGAGCAGG | -2.25 |
| ATGTACGGTAACAGCGTCTGAC | -0.866 |
| ACCATGAGTAGAATGTACGGTA | -1.4 |
| TATAAAAGGGATCCTTGACATA | -1.08 |
| TACGGTAACAGCGTCTGACTCG | -0.0922 |
| TTAAAAAGCCACCATGAGTAGA | -1.01 |
| AACAGCGTCTGACTCGGCCGGC | -0.602 |
| ACCTACAGAACCACCATGCCAG | -1.69 |
| TCGACATGTGTGAGCAGGCGGG | -1.62 |

Target: CROT
Experiment: as above
Conditions: shRNA

| Sequence | sensor-assay potency score (higher = more potent) |
| --- | --- |
| TAGAGGAGTATTTCCAACTTTA | -0.214 |
| TATACCAGTAAACTACTCTGAA | 0.286 |
| TTGTCTGAGAAGCTCTGGCGGG | -0.935 |
| TAGCATTCGGAATTGATTCATA | -0.712 |
| TTTCATAGCAACAACCAGGGTG | 0.143 |
| TGATGGTATACGAACATCCAGA | -1.05 |
| TATATCTCGTACCTTCTCTGAA | -0.557 |
| TTCTAATTGAGTCCCTTCCTTT | -0.88 |
| TTGTAACATCTTTTGCTGCCGC | -0.495 |
| TTCATAGCAACAACCAGGGTGT | 0.163 |
| TTCAAGTGAAGGAACAGGCAGT | 0.589 |
| TTTTCTTATATTCTTCTTGATT | -1.35 |
